According to PubChem BioAssay (Tox21):
Records with an inconclusive call do not appear. Where a call stands in place of a potency, no number is given. Values without a mark were called inactive. Calls of active or inactive are those of the source. Calls follow the shape of the dose curve; as a rule, active = well fitted curve in the direction sought with a large enough effect in the repeat runs; inconclusive = weak or mixed curves; inactive = no such curve, though single readings can be large; an effect the other way counts as inactive or inconclusive.

Assays:
[1] = qHTS RealTime-Glo MT Cell Viability Assay in HEK293 cells - 16 hour (AID 1224872); also: nearly all actives have a fitted effect of over 50% in size; also: potency is read from the fitted curve at half-maximal effect; as to activity change, negative = cytotoxicity: top concentration of the series differs between compounds
Procedure, shortened: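 Nonlytic real-time viability readout: viable cells convert prosubstrate to NanoLuc substrate, giving luminescence proportional to live cell number. HEK293, 600 cells/well, compound added after 5 h, continuous culture at 37 C.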

[2] = qHTS RealTime-Glo MT Cell Viability Assay in HepG2 cells - 8 hour (AID 1224873); also: nearly all actives have a fitted effect of over 55% in size; also: potency is read from the fitted curve at half-maximal effect
Procedure, shortened: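 HepG2 cells (600/well) mixed with RealTime-Glo MT reagent, settled 5 h at 37 C/5% CO2 before compound addition. Nonlytic NanoLuc luminescence from viable-cell prosubstrate reduction read repeatedly during 40 h treatment at 37 C.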

[3] = qHTS RealTime-Glo MT Cell Viability Assay in HEK293 cells - 40 hour (AID 1224874); conditions: RealTime-Glo luminescence; max response: stronger effect = lower value; also: nearly all actives have a fitted effect of over 50% in size; also: potency is read from the fitted curve at half-maximal effect
Procedure, shortened: (§1)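 Tox21 screen in HEK293 using RealTime-Glo MT chemistry, with cells and reagent co-dispensed. Luminescence proportional to viable cell number was captured at intervals during 40 h compound exposure at 37 C.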

[4] = A CellTox Green Cytotoxicity Assay to monitor cytotoxicity in HEK293 cells - 24 hour (AID 1224875); also: nearly all actives have a fitted effect of over 45% in size; also: potency is read from the fitted curve at half-maximal effect; as to activity change: series mostly up to about 77 µM
Procedure, shortened: (§2)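 Seeding of HEK293 cells together with cytotoxicity dye preceded a 5 h incubation at 37 C/5% CO2. Test compounds in DMSO were then added and fluorescence monitored across 40 h.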

[5] = A CellTox Green Cytotoxicity Assay to monitor cytotoxicity in HepG2 cells - 16 hour (AID 1224876); also: nearly all actives have a fitted effect of over 45% in size; also: potency is read from the fitted curve at half-maximal effect
Procedure, shortened: (§3)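 Nonlytic assay: viable cells exclude the dye, so fluorescence scales with cell death. HepG2 at 600 cells/well, compounds added after 5 h, signal read across 40 h.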

[6] = qHTS RealTime-Glo MT Cell Viability Assay in HepG2 cells - 32 hour (AID 1224877); also: nearly all actives have a fitted effect of over 55% in size; also: potency is read from the fitted curve at half-maximal effect
Procedure, shortened: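 Luminescence read-out: viable HepG2 cells reduce a prosubstrate to a NanoLuc substrate, giving a signal proportional to live cell number. Reads taken at 0, 8, 16, 24, 32 and 40 h of compound exposure at 37 C.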

[7] = A CellTox Green Cytotoxicity Assay to monitor cytotoxicity in HepG2 cells - 24 hour (AID 1224878); also: nearly all actives have a fitted effect of over 45% in size; also: potency is read from the fitted curve at half-maximal effect
Procedure, shortened: as §3

[8] = A CellTox Green Cytotoxicity Assay to monitor cytotoxicity in HepG2 cells - 40 hour (AID 1224879); also: nearly all actives have a fitted effect of over 40% in size; also: potency is read from the fitted curve at half-maximal effect
Procedure, shortened: as §3

[9] = qHTS RealTime-Glo MT Cell Viability Assay in HEK293 cells - 0 hour (AID 1224880); also: top concentration of the series differs between compounds; nearly all actives have a fitted effect of over 45% in size
Procedure, shortened: as §1

[10] = A CellTox Green Cytotoxicity Assay to monitor cytotoxicity in HEK293 cells - 32 hour (AID 1224881); also: nearly all actives have a fitted effect of over 40% in size; also: potency is read from the fitted curve at half-maximal effect
Procedure, shortened: as §2

Compound | Potency [1] | Potency [2] | Potency [3] | Potency [4] | Potency [5] | Potency [6] | Potency [7] | Potency [8] | Potency [9] | Potency [10] | max response [3] | activity change, negative = cytotoxicity [1] | viability change, negative = cytotoxic [2] | activity change [4] | cytotoxicity increase [5] | activity change, negative = cytotoxic [6] | cytotoxicity [7] | activity change, negative = cytotoxicity [9] | cytotoxicity increase [10]
COCC(=O)O[C@]1(CCN(C)CCCc2nc3ccccc3[nH]2)CCc2cc(F)ccc2[C@@H]1C(C)C | 5.35 µM (active) | 21.3 µM (active) | 6.74 µM (active) | 21.3 µM (active) | 19 µM (active) | 13.4 µM (active) | 13.4 µM (active) | 10.7 µM (active) | inactive | 21.3 µM (active) |  |  |  |  |  |  |  |  | 
CCc1c(C(=O)O)c(=O)cnn1-c1ccc(Cl)cc1 | inactive | inactive |  | inactive | inactive | inactive | inactive | inactive | inactive | inactive | 18.5% |  |  |  |  |  |  |  | 
Cc1cn[nH]c1 | inactive | inactive |  | inactive | inactive | inactive | inactive | inactive | inactive | inactive | 7.93% |  |  |  |  |  |  |  | 
C=CC(C)(CCC=C(C)C)OC(=O)/C=C/c1ccccc1 (stereo not drawn) | inactive | inactive |  | 27.5 µM (active) | 27.5 µM (active) | inactive | 38.9 µM (active) | 43.6 µM (active) | inactive | 38.9 µM (active) | -2.78% |  |  |  |  |  |  |  | 
CCCCCCCCCCc1ccccc1 | inactive | inactive |  | inactive | inactive | inactive | inactive | inactive | inactive | inactive | -5.33% |  |  |  |  |  |  |  | 
CCN1CCN(c2cc(-c3ccc(F)cc3)c3c(n2)CCCCCC3)CC1 |  |  |  |  |  |  |  | 11.7 µM (active) |  |  | -18.7% | 2.72% [at 15.8 µM] | 1.26% [at 15.8 µM] | 2.45% [at 15.8 µM, stronger effect = higher value] | 12.3% [at 15.8 µM] | -10.2% [at 15.8 µM] | 24% [at 15.8 µM] | 9.2% [at 15.8 µM] | 10% [at 15.8 µM]
CCOC(/C=C(\C)CCC=C(C)C)OCC | inactive | inactive |  | inactive | inactive | inactive | inactive | inactive | inactive | inactive | 9.38% |  |  |  |  |  |  |  | 
C=CC(C)C#N (stereo not drawn) | inactive | inactive |  | inactive | inactive | inactive | inactive | inactive | inactive | inactive | 11.1% |  |  |  |  |  |  |  | 
O[C@@H](c1cc(C(F)(F)F)nc2c(C(F)(F)F)cccc12)[C@H]1CCCCN1 | 7.56 µM (active) | 23.9 µM (active) | 8.49 µM (active) | 26.8 µM (active) | 23.9 µM (active) | 13.4 µM (active) | 21.3 µM (active) | 15.1 µM (active) | inactive | 23.9 µM (active) |  |  |  |  |  |  |  |  | 
CCCCCCCC(C)=O | inactive | inactive |  | inactive | inactive | inactive | inactive | inactive | inactive | inactive | 0.179% |  |  |  |  |  |  |  | 
COC(=O)CC#N | inactive | inactive |  | inactive | inactive | inactive | inactive | inactive | inactive | inactive | 9.57% |  |  |  |  |  |  |  | 
CCc1ccc(C)nc1 | inactive | inactive |  | inactive | inactive | inactive | inactive | inactive | inactive | inactive | -9.25% |  |  |  |  |  |  |  | 
Cc1c(-c2ccc(O)cc2)n(Cc2ccc(OCCN3CCCCCC3)cc2)c2ccc(O)cc12 | 2.68 µM (active) | 23.9 µM (active) | 3.38 µM (active) | 21.3 µM (active) | 23.9 µM (active) | 9.52 µM (active) | 19 µM (active) | 8.49 µM (active) | inactive | 19 µM (active) |  |  |  |  |  |  |  |  | 
CC1(C)C(=O)N(Br)C(=O)N1Br | inactive | inactive |  | inactive | inactive | inactive | inactive | inactive | inactive | inactive | -1.21% |  |  |  |  |  |  |  | 
O=C(O)CCn1c2c(c3ccccc31)C[C@H](NS(=O)(=O)c1ccc(F)cc1)CC2 | inactive | inactive |  | inactive | inactive | inactive | inactive | inactive | inactive | inactive | 8.69% |  |  |  |  |  |  |  | 
CC(C)=CC1CC(C)CCO1 (stereo not drawn) | inactive | inactive |  | inactive | inactive | inactive | inactive | inactive | inactive | inactive | 2.02% |  |  |  |  |  |  |  | 
CCCCCCCCCCCCCC[n+]1ccccc1 | 27.5 µM (active) | 49 µM (active) | 1.74 µM (active) | 38.9 µM (active) | 19.5 µM (active) | 12.3 µM (active) | 15.5 µM (active) | 11 µM (active) | inactive | 34.7 µM (active) |  |  |  |  |  |  |  |  | 
CCCCCCCC/C=C/CCCOC(C)=O | inactive | inactive |  | inactive | inactive | inactive | inactive | inactive | inactive | inactive | 4.7% |  |  |  |  |  |  |  | 
C=CC/C=C/C/C=C/C/C=C/C | inactive | inactive |  | inactive | inactive | inactive | inactive | inactive | inactive |  | 0% |  |  |  |  |  |  |  | 
CC(C)c1ccccc1N | inactive | inactive |  | inactive | inactive | inactive | inactive | inactive | inactive |  | 0.54% |  |  |  |  |  |  |  | 
CCC1CCCCC1 | inactive | inactive |  | inactive | inactive | inactive | inactive | inactive | inactive | inactive | -1.07% |  |  |  |  |  |  |  | 
